The sample as a whole holds a higher share of the strongest signals than the screen did.
Experiments:
Test in all cases: glycan array binding signal (z-score within array); higher = stronger binding
Settings in all cases: glycan notation: IUPAC condensed, linker removed
[1] = target: Fuc(a1-2)Gal(b1-3)GlcNAc(b1-2)Man(a1-3)[Fuc(a1-2)Gal(b1-3)GlcNAc(b1-2)Man(a1-6)]Man(b1-4)GlcNAc(b1-4)GlcNAc
Method in brief: (§1)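 Glycan array data came from 3228 arrays in the Consortium for Functional Glycomics database, and only arrays with an available protein sequence were kept. Glycan names were put into IUPAC-condensed notation, and columns mapping to the same glycan were averaged. The binding signal is a within-array Z-score, averaged across arrays of one protein sequence run at different concentrations or buffers and across linkers. A negative Z-score can be read as non-binding.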

[2] = target: Fuc(a1-2)Gal(b1-3)GlcNAc(b1-3)[Gal(b1-4)GlcNAc(b1-6)]Gal(b1-4)Glc
Method in brief: as §1

[3] = target: Fuc(a1-2)Gal(b1-3)[Fuc(a1-4)]GlcNAc
Method in brief: as §1

[4] = target: Fuc(a1-2)Gal(b1-4)GlcNAc(b1-3)Gal(b1-4)GlcNAc(b1-2)Man(a1-3)[Fuc(a1-2)Gal(b1-4)GlcNAc(b1-3)Gal(b1-4)GlcNAc(b1-2)Man(a1-6)]Man(b1-4)GlcNAc(b1-4)GlcNAc
Method in brief: as §1

[5] = target: Fuc(a1-2)Gal(b1-4)GlcNAc(b1-3)[Fuc(a1-2)Gal(b1-4)GlcNAc(b1-6)]GalNAc
Method in brief: as §1

[6] = target: Fuc(a1-2)[Gal(a1-3)]Gal(b1-4)GlcNAc
Method in brief: as §1

[7] = target: Fuc(a1-2)[Gal(a1-4)]Gal(b1-4)GlcNAc
Method in brief: as §1

[8] = target: Fuc(a1-2)[GalNAc(a1-3)]Gal
Method in brief: as §1

[9] = target: Fuc(a1-2)[GalNAc(a1-3)]Gal(b1-4)GlcNAc(b1-2)Man(a1-3)[Fuc(a1-2)[GalNAc(a1-3)]Gal(b1-4)GlcNAc(b1-2)Man(a1-6)]Man(b1-4)GlcNAc(b1-4)[Fuc(a1-6)]GlcNAc
Method in brief: as §1

[10] = target: Fuc(a1-2)[GalNAc(a1-3)]Gal(b1-4)GlcNAc(b1-6)GalNAc
Method in brief: as §1

[11] = target: Fuc(a1-2)[GalNAc(a1-3)]Gal(b1-4)[Fuc(a1-3)]GlcNAc(b1-3)GalNAc
Method in brief: as §1

[12] = target: Fuc(a1-3)[Gal(b1-4)]GlcNAc6S
Method in brief: as §1

[13] = target: Gal(a1-3)Gal(b1-4)GlcNAc(b1-2)Man
Method in brief: as §1

[14] = target: Gal(a1-3)Gal(b1-4)GlcNAc(b1-2)Man(a1-3)[Gal(a1-3)Gal(b1-4)GlcNAc(b1-2)Man(a1-6)]Man(b1-4)GlcNAc(b1-4)GlcNAc
Method in brief: as §1

[15] = target: Gal(a1-3)Gal(b1-4)GlcNAc(b1-3)GalNAc
Method in brief: as §1

[16] = target: Gal(a1-3)[Gal(a1-4)]Gal(b1-4)GlcNAc
Method in brief: as §1

[17] = target: Gal(a1-4)Gal(b1-3)GlcNAc(b1-2)Man(a1-3)[Gal(a1-4)Gal(b1-3)GlcNAc(b1-2)Man(a1-6)]Man(b1-4)GlcNAc(b1-4)GlcNAc
Method in brief: as §1

Gal(a1-4)Gal(b1-4)GlcNAc = target: Gal(a1-4)Gal(b1-4)GlcNAc
Method in brief: as §1

[18] = target: Gal(a1-4)Gal(b1-4)GlcNAc(b1-2)Man(a1-3)[Gal(a1-4)Gal(b1-4)GlcNAc(b1-2)Man(a1-6)]Man(b1-4)GlcNAc(b1-4)GlcNAc
Method in brief: as §1

[19] = target: Gal(a1-4)Gal(b1-4)GlcNAc(b1-3)Gal(b1-4)Glc
Method in brief: as §1

Gal(b1-3)Gal(b1-4)GlcNAc = target: Gal(b1-3)Gal(b1-4)GlcNAc
Method in brief: as §1

[20] = target: Gal(b1-3)GalNAc(a1-3)[Fuc(a1-2)]Gal(b1-4)Glc
Method in brief: as §1

[21] = target: Gal(b1-3)GalNAc(a1-3)[Fuc(a1-2)]Gal(b1-4)GlcNAc
Method in brief: as §1

[22] = target: Gal(b1-3)GlcNAc(a1-3)Gal(b1-4)GlcNAc
Method in brief: as §1

[23] = target: Gal(b1-3)GlcNAc(a1-6)Gal(b1-4)GlcNAc
Method in brief: as §1

[24] = target: Gal(b1-3)GlcNAc(b1-2)[Gal(b1-3)GlcNAc(b1-6)]Man(a1-6)[Gal(b1-3)GlcNAc(b1-2)Man(a1-3)]Man(b1-4)GlcNAc(b1-4)GlcNAc
Method in brief: as §1

[25] = target: Gal(b1-3)GlcNAc(b1-6)Gal(b1-4)GlcNAc
Method in brief: as §1

[26] = target: Gal(b1-3)[Neu5Ac(a2-6)]GalNAc
Method in brief: as §1

Gal(b1-4)GlcNAc(b1-2)Man = target: Gal(b1-4)GlcNAc(b1-2)Man
Method in brief: as §1

[27] = target: Gal(b1-4)GlcNAc(b1-2)[Gal(b1-4)GlcNAc(b1-4)]Man(a1-3)[Gal(b1-4)GlcNAc(b1-2)[Gal(b1-4)GlcNAc(b1-6)]Man(a1-6)]Man(b1-4)GlcNAc(b1-4)GlcNAc
Method in brief: as §1

[28] = target: Gal(b1-4)GlcNAc(b1-3)Gal(b1-4)GlcNAc(b1-3)Gal(b1-4)GlcNAc(b1-2)[Gal(b1-4)GlcNAc(b1-3)Gal(b1-4)GlcNAc(b1-3)Gal(b1-4)GlcNAc(b1-6)]Man(a1-6)[Gal(b1-4)GlcNAc(b1-3)Gal(b1-4)GlcNAc(b1-3)Gal(b1-4)GlcNAc(b1-2)Man(a1-3)]Man(b1-4)GlcNAc(b1-4)[Fuc(a1-6)]GlcNAc
Method in brief: as §1

[29] = target: Gal(b1-4)GlcNAc(b1-3)Gal(b1-4)GlcNAc(b1-3)Gal(b1-4)GlcNAc(b1-3)Gal(b1-4)GlcNAc(b1-3)Gal(b1-4)GlcNAc(b1-2)Man(a1-3)[Gal(b1-4)GlcNAc(b1-3)Gal(b1-4)GlcNAc(b1-3)Gal(b1-4)GlcNAc(b1-3)Gal(b1-4)GlcNAc(b1-3)Gal(b1-4)GlcNAc(b1-2)Man(a1-6)]Man(b1-4)GlcNAc(b1-4)GlcNAc
Method in brief: as §1

[30] = target: Gal(b1-4)GlcNAc(b1-3)Gal(b1-4)GlcNAc(b1-3)Gal(b1-4)GlcNAc(b1-3)Gal(b1-4)GlcNAc(b1-3)Gal(b1-4)GlcNAc(b1-2)[Gal(b1-4)GlcNAc(b1-3)Gal(b1-4)GlcNAc(b1-3)Gal(b1-4)GlcNAc(b1-3)Gal(b1-4)GlcNAc(b1-3)Gal(b1-4)GlcNAc(b1-6)]Man(a1-6)[Gal(b1-4)GlcNAc(b1-3)Gal(b1-4)GlcNAc(b1-3)Gal(b1-4)GlcNAc(b1-3)Gal(b1-4)GlcNAc(b1-3)Gal(b1-4)GlcNAc(b1-2)Man(a1-3)]Man(b1-4)GlcNAc(b1-4)[Fuc(a1-6)]GlcNAc
Method in brief: as §1

Gal6S(b1-4)Glc = target: Gal6S(b1-4)Glc
Method in brief: as §1

[31] = target: GalNAc(b1-3)Gal(a1-4)Gal(b1-4)GlcNAc(b1-3)Gal(b1-4)Glc
Method in brief: as §1

GalNAc6S(b1-4)GlcNAc = target: GalNAc6S(b1-4)GlcNAc
Method in brief: as §1

[32] = target: GlcA3S(b1-3)Gal(b1-4)GlcNAc(b1-3)Gal(b1-4)Glc
Method in brief: as §1

[33] = target: GlcNAc(a1-6)Gal(b1-4)GlcNAc
Method in brief: as §1

[34] = target: GlcNAc(b1-2)[GlcNAc(b1-4)]Man(a1-3)[GlcNAc(b1-4)][GlcNAc(b1-2)Man(a1-6)]Man(b1-4)GlcNAc(b1-4)GlcNAc
Method in brief: as §1

GlcNAc(b1-3)Fuc = target: GlcNAc(b1-3)Fuc
Method in brief: as §1

[35] = target: GlcNAc(b1-3)Gal(b1-4)GlcNAc(b1-3)Gal(b1-4)GlcNAc(b1-3)Gal(b1-4)GlcNAc(b1-3)Gal(b1-4)GlcNAc(b1-2)Man(a1-3)[GlcNAc(b1-3)Gal(b1-4)GlcNAc(b1-3)Gal(b1-4)GlcNAc(b1-3)Gal(b1-4)GlcNAc(b1-3)Gal(b1-4)GlcNAc(b1-2)Man(a1-6)]Man(b1-4)GlcNAc(b1-4)[Fuc(a1-6)]GlcNAc
Method in brief: as §1

[36] = target: GlcNAc(b1-3)[GlcNAc(b1-4)][GlcNAc(b1-6)]GlcNAc
Method in brief: as §1

[37] = target: Neu5Ac(a2-3)Gal(b1-3)GlcNAc(b1-2)Man(a1-3)[Neu5Ac(a2-3)Gal(b1-3)GlcNAc(b1-2)Man(a1-6)]Man(b1-4)GlcNAc(b1-4)GlcNAc
Method in brief: as §1

[38] = target: Neu5Ac(a2-3)Gal(b1-3)GlcNAc(b1-3)GalNAc
Method in brief: as §1

[39] = target: Neu5Ac(a2-3)Gal(b1-4)GlcNAc(b1-2)[Neu5Ac(a2-3)Gal(b1-4)GlcNAc(b1-4)]Man(a1-3)[GlcNAc(b1-4)][Neu5Ac(a2-3)Gal(b1-4)GlcNAc(b1-2)[Neu5Ac(a2-3)Gal(b1-4)GlcNAc(b1-6)]Man(a1-6)]Man(b1-4)GlcNAc(b1-4)GlcNAc
Method in brief: as §1

[40] = target: Neu5Ac(a2-3)Gal(b1-4)GlcNAc(b1-3)[Neu5Ac(a2-3)Gal(b1-4)GlcNAc(b1-6)]GalNAc
Method in brief: as §1

[41] = target: Neu5Ac(a2-3)Gal(b1-4)GlcNAc(b1-6)[Neu5Ac(a2-3)Gal(b1-3)]GalNAc
Method in brief: as §1

[42] = target: Neu5Ac(a2-3)Gal(b1-4)GlcNAc6S
Method in brief: as §1

[43] = target: Neu5Ac(a2-6)Gal(b1-4)GlcNAc(b1-2)Man(a1-6)[Man(a1-3)]Man(b1-4)GlcNAc(b1-4)GlcNAc
Method in brief: as §1

[44] = target: Neu5Ac(a2-8)Neu5Ac(a2-3)[GalNAc(b1-4)]Gal(b1-4)Glc
Method in brief: as §1

B1: CGL (Crenomytilus grayanus), H2FH31 (protein)
chain: MTTFLIKHKASGKFLHPYGGSSNPANNTKLVLHSDIHERMYFQFDVVDERWGYIKHVASGKIVHPYGGQANPPNETNMVLHQDRHDRALFAMDFFNDNIMHKGGKYIHPKGGSPNPPNNTETVIHGDKHAAMEFIFVSPKNKDKRVLVYA
- glycan array binding signal (z-score) [1]: -0.195
- glycan array binding signal (z-score) [2]: -0.054
- glycan array binding signal (z-score) [3]: -0.372
- glycan array binding signal (z-score) [4]: 0.855
- glycan array binding signal (z-score) [5]: -0.067
- glycan array binding signal (z-score) [6]: -0.063
- glycan array binding signal (z-score) [7]: 4.38
- glycan array binding signal (z-score) [8]: -0.106
- glycan array binding signal (z-score) [9]: -0.23
- glycan array binding signal (z-score) [10]: -0.096
- glycan array binding signal (z-score) [11]: -0.217
- glycan array binding signal (z-score) [12]: -0.324
- glycan array binding signal (z-score) [13]: 1.69
- glycan array binding signal (z-score) [14]: 5.84
- glycan array binding signal (z-score) [15]: 3.54
- glycan array binding signal (z-score) [16]: 3.32
- glycan array binding signal (z-score) [17]: 4.07
- glycan array binding signal (z-score) (Gal(a1-4)Gal(b1-4)GlcNAc): 3.63
- glycan array binding signal (z-score) [18]: 8.66
- glycan array binding signal (z-score) [19]: 4.55
- glycan array binding signal (z-score) (Gal(b1-3)Gal(b1-4)GlcNAc): -0.077
- glycan array binding signal (z-score) [20]: -0.352
- glycan array binding signal (z-score) [21]: -0.341
- glycan array binding signal (z-score) [22]: 0.396
- glycan array binding signal (z-score) [23]: 0.803
- glycan array binding signal (z-score) [24]: 1.87
- glycan array binding signal (z-score) [25]: 0.949
- glycan array binding signal (z-score) [26]: -0.398
- glycan array binding signal (z-score) (Gal(b1-4)GlcNAc(b1-2)Man): -0.334
- glycan array binding signal (z-score) [27]: 1.1
- glycan array binding signal (z-score) [28]: 3.3
- glycan array binding signal (z-score) [29]: 3.18
- glycan array binding signal (z-score) [30]: 3.77
- glycan array binding signal (z-score) (Gal6S(b1-4)Glc): -0.407
- glycan array binding signal (z-score) [31]: 0.074
- glycan array binding signal (z-score) (GalNAc6S(b1-4)GlcNAc): -0.377
- glycan array binding signal (z-score) [32]: -0.414
- glycan array binding signal (z-score) [33]: -0.356
- glycan array binding signal (z-score) [34]: -0.324
- glycan array binding signal (z-score) (GlcNAc(b1-3)Fuc): -0.323
- glycan array binding signal (z-score) [35]: -0.279
- glycan array binding signal (z-score) [36]: -0.327
- glycan array binding signal (z-score) [37]: -0.382
- glycan array binding signal (z-score) [38]: -0.337
- glycan array binding signal (z-score) [39]: -0.348
- glycan array binding signal (z-score) [40]: -0.248
- glycan array binding signal (z-score) [41]: -0.386
- glycan array binding signal (z-score) [42]: -0.278
- glycan array binding signal (z-score) [43]: -0.418
- glycan array binding signal (z-score) [44]: -0.366

— the supplement of paper PMC8728848
